Measured values published in PubChem BioAssay (EPA / NIEHS).
Several values for one entry are separate records, joined by “and”; a condition that tells them apart may be missing. Equal values may be shown once. Inconclusive results are not listed. Some compounds were tested as several samples or in several runs, with calls that do not always agree. Activity calls are given as the source filed them. How the source made its calls, unless noted: active means hit-call score of the fitted dose curve at least 0.9, where 1 is the maximum; inactive means score below 0.9.

Tests used:
[1] = biological target: Myc proto-oncogene protein (Homo sapiens) (UniProt P01106); test: ATG_Myc_CIS: Attagene CIS-FACTORIAL HepG2 Assay for human Myelocytomatosis (Myc) Proto-Oncogene Transcription Factor (AID 2282990); conditions: HepG2, Attagene cis-reporter transcription factor activity; actives raise or lower the signal
Myc proto-oncogene protein (Homo sapiens), sequence (P01106 whole entry, looked up): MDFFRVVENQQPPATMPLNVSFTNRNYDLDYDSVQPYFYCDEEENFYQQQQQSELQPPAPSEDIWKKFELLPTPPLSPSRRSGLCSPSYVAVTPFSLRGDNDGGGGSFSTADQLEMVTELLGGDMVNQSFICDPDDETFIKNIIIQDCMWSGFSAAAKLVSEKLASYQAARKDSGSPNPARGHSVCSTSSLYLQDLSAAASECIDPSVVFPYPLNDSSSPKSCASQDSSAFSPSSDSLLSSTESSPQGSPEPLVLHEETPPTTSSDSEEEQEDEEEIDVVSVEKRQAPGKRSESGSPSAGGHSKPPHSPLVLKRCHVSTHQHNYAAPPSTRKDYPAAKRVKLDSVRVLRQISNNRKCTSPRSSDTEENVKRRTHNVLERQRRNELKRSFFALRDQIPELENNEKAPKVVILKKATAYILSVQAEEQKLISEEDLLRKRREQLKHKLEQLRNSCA
In short: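 Multiplexed cis-reporter transcription in HepG2 cells after 24 h chemical treatment. Reporter mRNA measured by RT-PCR and capillary electrophoresis fluorescence; activity fitted bidirectionally against DMSO control.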

[2] = ATG_NF_kB_CIS: Attagene CIS-FACTORIAL HepG2 Assay for human Nuclear Factor Kappa B (NF-kB) (AID 2282991); conditions: HepG2 Attagene cis-factorial NF-kB reporter mRNA; actives raise or lower the signal
In short: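 Endogenous transcription factor activity in HepG2 was captured via cis-regulated reporter constructs; after 24 h dosing, reporter mRNA was reverse-transcribed, amplified, fluorescently labelled and sized by capillary electrophoresis, with activity fitted bidirectionally relative to DMSO.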

[3] = biological target: human Peroxisome Proliferator-activated Receptor alpha (PPARa), PPARA (gene 5465) (UniProt Q07869); test: ATG_PPARa_TRANS: Attagene TRANS-FACTORIAL HepG2 Assay for human Peroxisome Proliferator-activated Receptor alpha (PPARa) (AID 2283001; active means hit-call score of the fitted dose curve at least 0.9, where 1 is the maximum;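 on AC50: potency for gain of reporter signal over DMSO so agonist or activator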)
human Peroxisome Proliferator-activated Receptor alpha (PPARa), PPARA (gene 5465), sequence (Q07869 whole entry, looked up, the tested form may be a part): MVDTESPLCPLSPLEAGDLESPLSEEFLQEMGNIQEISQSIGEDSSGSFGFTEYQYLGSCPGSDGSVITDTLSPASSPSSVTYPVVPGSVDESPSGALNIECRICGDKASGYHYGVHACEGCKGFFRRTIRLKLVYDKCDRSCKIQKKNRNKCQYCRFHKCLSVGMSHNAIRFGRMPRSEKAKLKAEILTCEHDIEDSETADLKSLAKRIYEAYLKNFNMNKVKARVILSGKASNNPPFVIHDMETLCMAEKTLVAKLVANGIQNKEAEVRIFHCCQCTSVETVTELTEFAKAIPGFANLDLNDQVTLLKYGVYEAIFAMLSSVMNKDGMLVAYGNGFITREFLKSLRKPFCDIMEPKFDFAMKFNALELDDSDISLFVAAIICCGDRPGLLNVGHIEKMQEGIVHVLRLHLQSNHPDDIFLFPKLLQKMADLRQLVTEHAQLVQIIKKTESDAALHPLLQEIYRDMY
In short: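 Exposure: 24 h, transiently transfected HepG2 cells. Endpoint: GAL4-UAS reporter mRNA, RT-PCR with capillary electrophoresis fluorescence. Baseline: DMSO; increases fitted.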

[4] = biological target: human Peroxisome Proliferator-activated Receptor delta (PPARd), PPARD (gene 5467) (UniProt Q03181); test: ATG_PPARd_TRANS: Attagene TRANS-FACTORIAL HepG2 Assay for human Peroxisome Proliferator-activated Receptor delta (PPARd) (AID 2283002; active means hit-call score of the fitted dose curve at least 0.9, where 1 is the maximum)
human Peroxisome Proliferator-activated Receptor delta (PPARd), PPARD (gene 5467), sequence (Q03181 whole entry, looked up, the tested form may be a part): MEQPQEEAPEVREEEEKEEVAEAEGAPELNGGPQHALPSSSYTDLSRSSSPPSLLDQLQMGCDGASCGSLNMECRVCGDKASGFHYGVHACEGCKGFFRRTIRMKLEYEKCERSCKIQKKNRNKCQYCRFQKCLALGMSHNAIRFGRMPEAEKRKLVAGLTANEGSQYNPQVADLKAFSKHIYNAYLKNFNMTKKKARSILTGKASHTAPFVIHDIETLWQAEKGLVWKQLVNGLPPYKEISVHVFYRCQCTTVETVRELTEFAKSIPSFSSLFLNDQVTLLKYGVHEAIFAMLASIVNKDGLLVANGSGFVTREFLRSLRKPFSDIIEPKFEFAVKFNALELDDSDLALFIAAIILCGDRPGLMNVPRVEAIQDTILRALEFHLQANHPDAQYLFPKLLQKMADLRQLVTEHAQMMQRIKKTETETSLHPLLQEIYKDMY
In short: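 Multiplexed trans-activation format: HepG2 liver cells expressing exogenous NR-Gal4 chimeras and GAL4-UAS reporters were exposed for 24 h. Reporter mRNA was detected by RT-PCR with capillary electrophoresis fluorescence; activity fitted as gain of signal relative to DMSO.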

[5] = biological target: Peroxisome proliferator-activated receptor gamma (Homo sapiens) (UniProt P37231); test: ATG_PPARg_TRANS: Attagene TRANS-FACTORIAL HepG2 Assay for human Peroxisome Proliferator-activated Receptor-gamma (PPARg) (AID 2283007; active means hit-call score of the fitted dose curve at least 0.9, where 1 is the maximum)
Peroxisome proliferator-activated receptor gamma (Homo sapiens), sequence (P37231 whole entry, looked up, the tested form may be a part): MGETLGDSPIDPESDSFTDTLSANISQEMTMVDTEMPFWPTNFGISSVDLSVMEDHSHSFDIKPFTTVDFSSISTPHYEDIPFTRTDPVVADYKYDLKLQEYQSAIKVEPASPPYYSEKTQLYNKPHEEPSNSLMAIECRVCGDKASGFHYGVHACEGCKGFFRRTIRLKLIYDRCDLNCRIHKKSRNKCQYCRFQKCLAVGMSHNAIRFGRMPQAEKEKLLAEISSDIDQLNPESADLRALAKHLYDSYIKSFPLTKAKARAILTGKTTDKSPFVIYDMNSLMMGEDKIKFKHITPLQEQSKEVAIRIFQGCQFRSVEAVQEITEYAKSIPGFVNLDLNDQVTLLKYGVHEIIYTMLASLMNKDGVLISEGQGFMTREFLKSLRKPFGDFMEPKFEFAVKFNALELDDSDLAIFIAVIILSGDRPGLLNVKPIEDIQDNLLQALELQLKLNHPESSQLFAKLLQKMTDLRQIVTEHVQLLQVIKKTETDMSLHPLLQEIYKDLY
In short: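 A TRANS-format multiplexed reporter assay measures activity of an exogenous chimeric NR-Gal4 protein in HepG2 cells. After 24 h of chemical exposure, reporter transcripts are amplified, fluorescently labelled and sized by capillary electrophoresis, with gain of signal scored against DMSO.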

[6] = biological target: Nuclear receptor subfamily 1 group I member 2 (Homo sapiens) (UniProt O75469); test: ATG_PXR_TRANS: Attagene TRANS-FACTORIAL HepG2 Assay for human Pregnane X Receptor (PXR) (AID 2283008; active means hit-call score of the fitted dose curve at least 0.9, where 1 is the maximum)
Nuclear receptor subfamily 1 group I member 2 (Homo sapiens), sequence (O75469 whole entry, looked up, the tested form may be a part): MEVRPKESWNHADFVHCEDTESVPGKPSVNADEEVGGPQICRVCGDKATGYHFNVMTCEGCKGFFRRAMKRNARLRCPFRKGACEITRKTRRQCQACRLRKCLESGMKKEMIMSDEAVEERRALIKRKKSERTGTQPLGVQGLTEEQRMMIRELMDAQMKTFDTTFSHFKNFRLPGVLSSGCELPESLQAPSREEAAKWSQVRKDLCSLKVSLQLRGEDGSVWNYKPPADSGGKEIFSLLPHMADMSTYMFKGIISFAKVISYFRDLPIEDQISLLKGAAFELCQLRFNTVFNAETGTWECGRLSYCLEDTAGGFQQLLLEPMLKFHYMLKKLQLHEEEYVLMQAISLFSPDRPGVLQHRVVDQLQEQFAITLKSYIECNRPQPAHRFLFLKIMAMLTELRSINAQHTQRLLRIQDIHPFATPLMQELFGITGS
In short: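 Transactivation by exogenous PXR–GAL4 fusion measured as reporter transcript induction after 24 h compound treatment of transfected human HepG2 cells. Read-out via RT-PCR and capillary electrophoresis of labelled fragments, fitted upward relative to DMSO.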

[7] = biological target: human Retinoic Acid Receptor gamma (RARg), RARG (gene 5916) (UniProt P13631); test: ATG_RARg_TRANS: Attagene TRANS-FACTORIAL HepG2 Assay for human Retinoic Acid Receptor gamma (RARg) (AID 2283009; active means hit-call score of the fitted dose curve at least 0.9, where 1 is the maximum;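 on AC50: AC50 is for reporter induction above DMSO meaning RARg activation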)
human Retinoic Acid Receptor gamma (RARg), RARG (gene 5916), sequence (P13631 whole entry, looked up, the tested form may be a part): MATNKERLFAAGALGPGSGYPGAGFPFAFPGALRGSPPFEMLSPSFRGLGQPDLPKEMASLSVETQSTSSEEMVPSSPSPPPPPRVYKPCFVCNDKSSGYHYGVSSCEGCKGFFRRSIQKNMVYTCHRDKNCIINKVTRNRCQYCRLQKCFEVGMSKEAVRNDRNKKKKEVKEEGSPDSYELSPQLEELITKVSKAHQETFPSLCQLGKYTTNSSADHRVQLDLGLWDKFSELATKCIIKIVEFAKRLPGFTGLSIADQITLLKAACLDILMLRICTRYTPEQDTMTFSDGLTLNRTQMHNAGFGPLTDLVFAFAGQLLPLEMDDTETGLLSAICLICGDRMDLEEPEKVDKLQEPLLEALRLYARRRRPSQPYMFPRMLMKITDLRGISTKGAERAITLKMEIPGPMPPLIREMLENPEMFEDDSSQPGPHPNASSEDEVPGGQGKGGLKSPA
In short: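 Readout: reporter transcript levels via RT-PCR, 6-FAM primer-extension labelling, HpaI digestion and capillary electrophoresis. Cells: HepG2 carrying transfected RARg-GAL4 chimera plus UAS reporter set. Dosing 24 h; DMSO negative control.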

[8] = biological target: human RAR-related Orphan Receptor beta (RORb), RORB (gene 6096) (UniProt Q92753); test: ATG_RORb_TRANS: Attagene TRANS-FACTORIAL HepG2 Assay for human RAR-related Orphan Receptor beta (RORb) (AID 2283010; active means hit-call score of the fitted dose curve at least 0.9, where 1 is the maximum)
human RAR-related Orphan Receptor beta (RORb), RORB (gene 6096), sequence (Q92753 whole entry, looked up, the tested form may be a part): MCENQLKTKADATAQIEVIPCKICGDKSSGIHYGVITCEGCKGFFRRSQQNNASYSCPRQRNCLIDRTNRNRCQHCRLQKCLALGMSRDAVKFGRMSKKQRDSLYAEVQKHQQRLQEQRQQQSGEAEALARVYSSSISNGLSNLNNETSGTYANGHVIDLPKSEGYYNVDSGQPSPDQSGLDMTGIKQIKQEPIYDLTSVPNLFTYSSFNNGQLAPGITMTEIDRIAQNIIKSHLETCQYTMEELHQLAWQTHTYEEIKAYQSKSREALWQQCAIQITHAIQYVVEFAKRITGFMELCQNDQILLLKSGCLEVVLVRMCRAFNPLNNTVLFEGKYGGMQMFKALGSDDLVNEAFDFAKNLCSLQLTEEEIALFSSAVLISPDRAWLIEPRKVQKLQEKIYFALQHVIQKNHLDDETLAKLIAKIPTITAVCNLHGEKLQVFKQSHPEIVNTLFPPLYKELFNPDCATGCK
In short: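 HepG2, transient MRTU transfection (GAL4-UAS reporters, exogenous NR-Gal4 chimeras); 24 h compound exposure; total RNA → RT-PCR → 6-FAM primer extension → HpaI digest → CE fluorescence. Positive direction vs DMSO baseline.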

[9] = ATG_Oct_MLP_CIS: Attagene CIS-FACTORIAL HepG2 Assay for human Octamer-Binding Transcription Factor (Oct) (AID 2282993); conditions: HepG2 Attagene cis-factorial Oct reporter, mRNA; actives raise or lower the signal
In short: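 Readout is reporter transcript level from RT-PCR with fluorescent primer extension and capillary electrophoresis, fitted in both directions against DMSO. Transfected HepG2 reporter units report endogenous factor activity after 24 h dosing.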

[10] = BSK_3C_TissueFactor: BioMAP Diversity Plus: 3C Assay for Tissue Factor Biomarker Activity (AID 2282997); conditions: BioMAP 3C HUVEC, tissue factor biomarker readout; actives raise or lower the signal
In short: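 Tissue Factor measured by ELISA, 24 h after treatment of primary HUVEC in the BioMAP 3C setting.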

[11] = BSK_3C_uPAR: BioMAP Diversity Plus: 3C Assay for Urokinase-type plasminogen activator receptor (uPAR) Biomarker Activity (AID 2282998); conditions: BioMAP 3C HUVEC, uPAR biomarker ELISA; actives raise or lower the signal
In short: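 Cell-surface uPAR on HUVEC (3C system) read by ELISA at 24 h post-treatment, with DMSO as baseline and fitting in both directions. Parallel cultures stained with SRB to flag overt cytotoxicity.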

[12] = BSK_3C_VCAM1: BioMAP Diversity Plus: 3C Assay for Vascular cell adhesion molecule 1 (VCAM1) Biomarker Activity (AID 2282999); conditions: BioMAP 3C HUVEC, VCAM1 ELISA, cytokine-stimulated; actives raise or lower the signal
In short: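 Vascular primary endothelium (human umbilical vein) was exposed to chemicals and assayed 24 h later. VCAM-1 levels came from ELISA, with DMSO serving as baseline for bidirectional fitting.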

[13] = BSK_4H_Eotaxin3: BioMAP Diversity Plus: 4H Assay for Eotaxin 3 Biomarker Activity (AID 2283000); conditions: primary human endothelial cells (HUVEC); actives raise or lower the signal
In short: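 Eotaxin-3 (CCL26) levels were measured by ELISA in HUVEC primary cultures 24 h post-dosing. Gain or loss of signal was fitted in both directions, with DMSO serving as baseline and negative control.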

[14] = read-out: Intercellular Adhesion Molecule 1 (ICAM1), ICAM1 (gene 3383); test: BSK_3C_ICAM1: BioMAP Diversity Plus: 3C Assay for Intercellular Adhesion Molecule 1 (ICAM1) Biomarker Activity (AID 2283003); conditions: primary human endothelial cells (HUVEC); actives raise or lower the signal
In short: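 ELISA read-out of ICAM-1; HUVEC (primary human), 3C system, 24 h post-dosing; bidirectional fit vs DMSO baseline.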

[15] = biological target: Retinoic acid receptor alpha (Homo sapiens) (UniProt P10276); test: ATG_RARa_TRANS: Attagene TRANS-FACTORIAL HepG2 Assay for human Retinoic Acid Receptor alpha (RARa) (AID 2283005; active means hit-call score of the fitted dose curve at least 0.9, where 1 is the maximum)
Retinoic acid receptor alpha (Homo sapiens), sequence (P10276 whole entry, looked up, the tested form may be a part): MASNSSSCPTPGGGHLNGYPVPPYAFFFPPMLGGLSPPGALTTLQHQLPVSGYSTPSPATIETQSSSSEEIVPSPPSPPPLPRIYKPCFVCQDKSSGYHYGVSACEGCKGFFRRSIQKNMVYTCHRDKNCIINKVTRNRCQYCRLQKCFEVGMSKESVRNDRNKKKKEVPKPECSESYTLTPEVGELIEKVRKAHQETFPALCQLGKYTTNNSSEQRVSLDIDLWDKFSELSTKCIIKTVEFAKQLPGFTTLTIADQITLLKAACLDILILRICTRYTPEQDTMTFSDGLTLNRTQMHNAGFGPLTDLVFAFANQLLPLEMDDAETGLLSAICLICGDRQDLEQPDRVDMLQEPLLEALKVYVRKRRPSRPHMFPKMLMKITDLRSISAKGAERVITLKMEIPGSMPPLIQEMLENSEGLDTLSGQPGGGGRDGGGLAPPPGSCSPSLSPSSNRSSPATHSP
In short: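 HepG2 cells transiently transfected with multiple reporter units expressing chimeric RARα-GAL4 fusion, with GAL4-UAS-driven reporters. After 24 h compound exposure, reporter mRNA induction quantified by RT-PCR and capillary electrophoresis with fluorescent labeling; gain-of-signal fitted relative to DMSO control.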

[16] = BSK_3C_Proliferation: Cell Proliferation Assessment in the BioMAP Diversity Plus: 3C Assay (AID 2283006); conditions: primary human endothelial cells (HUVEC);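 on AC50: potency may reflect either rise or fall in cell number versus DMSO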
In short: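 HUVEC, sub-confluent; 48 h chemical exposure; 10% TCA fix, 0.1% SRB stain, A560 total protein. Gain or loss of signal fitted both directions vs DMSO control.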

[17] = biological target: human RAR-related Orphan Receptor gamma (RORg), RORC (gene 6097) (UniProt P51449); test: ATG_RORg_TRANS: Attagene TRANS-FACTORIAL HepG2 Assay for human RAR-related Orphan Receptor gamma (RORg) (AID 2283011; active means hit-call score of the fitted dose curve at least 0.9, where 1 is the maximum)
human RAR-related Orphan Receptor gamma (RORg), RORC (gene 6097), sequence (P51449 whole entry, looked up, the tested form may be a part): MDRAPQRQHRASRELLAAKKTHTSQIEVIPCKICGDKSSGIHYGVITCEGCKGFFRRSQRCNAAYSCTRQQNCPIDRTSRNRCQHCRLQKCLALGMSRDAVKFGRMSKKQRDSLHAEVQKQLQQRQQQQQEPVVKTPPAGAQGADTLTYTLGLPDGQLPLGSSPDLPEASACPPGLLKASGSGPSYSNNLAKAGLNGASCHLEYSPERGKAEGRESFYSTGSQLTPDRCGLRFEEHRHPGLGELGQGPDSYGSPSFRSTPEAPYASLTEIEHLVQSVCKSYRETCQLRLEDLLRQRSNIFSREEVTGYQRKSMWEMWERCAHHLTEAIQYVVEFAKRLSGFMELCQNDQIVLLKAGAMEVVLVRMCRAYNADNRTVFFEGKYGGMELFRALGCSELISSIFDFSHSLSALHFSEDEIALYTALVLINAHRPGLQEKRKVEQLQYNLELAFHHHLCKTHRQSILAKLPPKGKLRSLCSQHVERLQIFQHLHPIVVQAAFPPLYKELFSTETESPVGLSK
In short: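 HepG2 cells transiently transfected with GAL4-UAS reporter units and chimeric RORg-Gal4 construct; after 24 h chemical exposure, reporter mRNA measured by RT-PCR with fluorescent capillary electrophoresis, gain of signal fitted against DMSO.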

[18] = biological target: Cellular tumor antigen p53 (Homo sapiens) (UniProt P04637); test: ATG_p53_CIS: Attagene CIS-FACTORIAL HepG2 Assay for human p53 Transcription Factor (AID 2282994); conditions: HepG2 p53 cis-element reporter, Attagene mRNA; actives raise or lower the signal
Cellular tumor antigen p53 (Homo sapiens), sequence (P04637 whole entry, looked up): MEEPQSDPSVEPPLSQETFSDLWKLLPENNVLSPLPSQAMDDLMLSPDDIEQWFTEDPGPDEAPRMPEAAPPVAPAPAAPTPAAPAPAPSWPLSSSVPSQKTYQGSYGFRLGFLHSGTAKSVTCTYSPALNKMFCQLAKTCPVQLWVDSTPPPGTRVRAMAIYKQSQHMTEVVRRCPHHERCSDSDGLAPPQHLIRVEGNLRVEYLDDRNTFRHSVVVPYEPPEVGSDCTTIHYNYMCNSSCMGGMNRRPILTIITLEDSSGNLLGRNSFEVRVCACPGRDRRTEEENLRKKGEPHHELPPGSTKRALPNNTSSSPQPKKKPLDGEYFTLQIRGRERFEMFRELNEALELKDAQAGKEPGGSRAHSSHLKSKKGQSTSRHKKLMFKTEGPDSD
In short: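 Endogenous p53 activity read in transiently transfected HepG2 from a cis-element-driven reporter transcript after 24 h exposure. RNA reverse-transcribed, PCR-amplified, fluorescently labelled and sized by capillary electrophoresis; gain or loss fitted against DMSO baseline.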

[19] = ATG_NRF2_ARE_CIS: Attagene CIS-FACTORIAL HepG2 Assay for human Nuclear Factor Erythroid 2 Related Factor 2 (NFR2) response to Antioxidant Response Elements (ARE) (AID 2282992); conditions: HepG2 Attagene ARE/NRF2 reporter, transcription factor activity; actives raise or lower the signal
In short: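 Endogenous transcription factor activity read out as reporter transcript levels (RT-PCR plus capillary electrophoresis, fluorescence) in transiently transfected HepG2 cells. Measured at 24 h after dosing; gain or loss of signal fitted versus DMSO.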

[20] = biological target: human Retinoic Acid Receptor beta (RARb), RARB (gene 5915) (UniProt P10826); test: ATG_RARb_TRANS: Attagene TRANS-FACTORIAL HepG2 Assay for human Retinoic Acid Receptor beta (AID 2283004; active means hit-call score of the fitted dose curve at least 0.9, where 1 is the maximum)
In short: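 HepG2 cells were transiently transfected with GAL4-UAS reporter units that report activity of exogenous chimeric NR-Gal4 proteins, then exposed to compound for 24 h. Reporter mRNA was quantified by RT-PCR with capillary electrophoresis fluorescence, as gain of signal over DMSO.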

Measured: AC50

CCCCCCCCCCCC[N+](C)(C)Cc1ccccc1
inactive: [1] | [2] | [3] | [4] | [5] | [6] | [8]
active: [3] 68.2 µM | [7] 155 µM

CC(=O)Nc1ccc(O)cc1
inactive: [1] | [9] | [10] | [11] | [12] | [13] | [4] | [14] | [15] | [16] | [17]

CCCCCCCCCC=CCC1CC(=O)OC1=O (stereo not given)
inactive: [1] | [18] | [3] | [17]
active: [2] 54.9 µM

CNNCc1ccc(C(=O)NC(C)C)cc1
inactive: [1] | [9] | [18] | [3] | [4] | [5] | [6] | [8]

O=C1OC2(c3ccccc31)c1cc(I)c(O)c(I)c1Oc1c2cc(I)c(O)c1I
inactive: [1] | [19] | [9] | [18] | [3] | [4] | [16] | [6] | [8] | [17]
active: [11] 5.04 µM | [12] 12 µM | [13] 8.42 µM | [14] 12 µM | [6] 5.08 µM and 15.4 µM

O=S(=O)(O)C(F)(F)C(F)(F)C(F)(F)C(F)(F)C(F)(F)C(F)(F)C(F)(F)C(F)(F)C(F)(F)C(F)(F)F
active: [2] 14.6 µM and 9.12 µM | [11] 24.6 µM and 13.3 µM | [13] 5.83 µM | [16] 13.3 µM
inactive: [1] | [18] | [12] | [13] | [3] | [4] | [14] | [20] | [15] | [6] | [7] | [8] | [17]

O=C(Nc1cccc([N+](=O)[O-])c1)c1cc2ccccc2cc1O
inactive: [1] | [9] | [18] | [3] | [4] | [15] | [7] | [8]
active: [19] 1.37 µM | [5] 6.92 µM | [6] 8.27 µM

NNC(=O)CCCCC(=O)NN
inactive: [1] | [19] | [9] | [3] | [4] | [6] | [7] | [8]

CCN(CC)CC
inactive: [1] | [19] | [9] | [18] | [3] | [4] | [6] | [7] | [17]

COc1ccc(C#N)cc1
inactive: [1] | [2] | [18] | [3] | [6] | [7] | [8]
